The supplement of paper PMC8728848
Shown is part of a subset that was picked to be rich in the strongest signals.

Key:
Assay in all cases: glycan array binding signal (z-score within array); higher = stronger binding
Conditions in all cases: glycan notation: IUPAC condensed, linker removed
[1] = target: Fuc(a1-2)Gal(b1-3)GalNAc(b1-3)Gal
Procedure, shortened: (§1)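 Arrays were curated from the Consortium for Functional Glycomics database, 3228 in total, and kept only where the protein sequence was available. Binding is expressed as a within-array Z-score. This score was averaged across arrays of the same protein sequence at different concentrations or buffers and across linkers, and negative values can be read as non-binding.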

[2] = target: Fuc(a1-2)Gal(b1-4)Glc6S
Procedure, shortened: as §1

[3] = target: Fuc(a1-2)Gal(b1-4)GlcNAc(b1-3)GalNAc
Procedure, shortened: as §1

[4] = target: Fuc(a1-2)Gal(b1-4)[Fuc(a1-3)]GlcNAc(b1-2)Man(a1-3)[Fuc(a1-2)Gal(b1-4)[Fuc(a1-3)]GlcNAc(b1-2)Man(a1-6)]Man(b1-4)GlcNAc(b1-4)[Fuc(a1-6)]GlcNAc
Procedure, shortened: as §1

[5] = target: Fuc(a1-2)Gal(b1-4)[Fuc(a1-3)]GlcNAc(b1-3)Gal(b1-4)[Fuc(a1-3)]GlcNAc(b1-3)Gal(b1-4)[Fuc(a1-3)]GlcNAc
Procedure, shortened: as §1

[6] = target: Fuc(a1-2)Gal(b1-4)[Fuc(a1-3)]GlcNAc(b1-3)[Neu5Ac(a2-6)Gal(b1-4)GlcNAc(b1-6)]Gal(b1-4)Glc
Procedure, shortened: as §1

[7] = target: Fuc(a1-2)[Gal(a1-3)]Gal(b1-4)GlcNAc(b1-6)GalNAc
Procedure, shortened: as §1

[8] = target: Fuc(a1-2)[Gal(a1-3)]Gal(b1-4)[Fuc(a1-3)]GlcNAc(b1-3)GalNAc
Procedure, shortened: as §1

[9] = target: Fuc(a1-2)[GalNAc(a1-3)]Gal(b1-3)GalNAc(b1-3)Gal(a1-4)Gal(b1-4)Glc
Procedure, shortened: as §1

[10] = target: Fuc(a1-2)[GalNAc(a1-3)]Gal(b1-3)GlcNAc(b1-3)GalNAc
Procedure, shortened: as §1

[11] = target: Fuc(a1-2)[GalNAc(a1-3)]Gal(b1-4)GlcNAc(b1-2)Man(a1-3)[Fuc(a1-2)[GalNAc(a1-3)]Gal(b1-4)GlcNAc(b1-2)Man(a1-6)]Man(b1-4)GlcNAc(b1-4)GlcNAc
Procedure, shortened: as §1

[12] = target: Fuc(a1-2)[GalNAc(a1-3)]Gal(b1-4)[Fuc(a1-3)]GlcNAc(b1-3)GalNAc
Procedure, shortened: as §1

[13] = target: Fuc(a1-3)[Gal(b1-4)]GlcNAc(b1-6)[Neu5Ac(a2-3)Gal(b1-3)]GalNAc
Procedure, shortened: as §1

[14] = target: Gal(a1-4)Gal(b1-4)GlcNAc(b1-3)Gal(b1-4)Glc
Procedure, shortened: as §1

[15] = target: Gal(b1-3)Gal
Procedure, shortened: as §1

[16] = target: Gal(b1-3)GalNAc(a1-3)[Fuc(a1-2)]Gal(b1-4)Glc
Procedure, shortened: as §1

[17] = target: Gal(b1-3)GalNAc(b1-4)Gal(b1-4)Glc
Procedure, shortened: as §1

[18] = target: Gal(b1-3)GlcNAc(a1-3)Gal(b1-4)GlcNAc
Procedure, shortened: as §1

[19] = target: Gal(b1-3)[Neu5Ac(a2-6)]GlcNAc(b1-4)Gal(b1-4)Glc
Procedure, shortened: as §1

[20] = target: Gal(b1-4)GlcNAc(b1-2)Man(a1-3)[Gal(b1-4)GlcNAc(b1-2)Man(a1-6)]Man(b1-4)GlcNAc(b1-4)[Fuc(a1-6)]GlcNAc
Procedure, shortened: as §1

[21] = target: Gal(b1-4)GlcNAc(b1-2)Man(a1-3)[Gal(b1-4)GlcNAc(b1-2)Man(a1-6)][Gal(b1-4)GlcNAc(b1-4)]Man(b1-4)GlcNAc(b1-4)[Fuc(a1-6)]GlcNAc
Procedure, shortened: as §1

[22] = target: Gal(b1-4)GlcNAc(b1-2)Man(a1-3)[GlcNAc(b1-4)][Gal(b1-4)GlcNAc(b1-2)Man(a1-6)]Man(b1-4)GlcNAc(b1-4)GlcNAc
Procedure, shortened: as §1

[23] = target: Gal(b1-4)GlcNAc(b1-2)Man(a1-3)[Man(a1-6)]Man(b1-4)GlcNAc(b1-4)GlcNAc
Procedure, shortened: as §1

[24] = target: Gal(b1-4)GlcNAc(b1-2)[Gal(b1-4)GlcNAc(b1-4)]Man(a1-3)[GlcNAc(b1-4)][Gal(b1-4)GlcNAc(b1-2)Man(a1-6)]Man(b1-4)GlcNAc(b1-4)GlcNAc
Procedure, shortened: as §1

[25] = target: Gal(b1-4)GlcNAc(b1-3)Gal(b1-4)GlcNAc(b1-3)[Gal(b1-4)GlcNAc(b1-3)Gal(b1-4)GlcNAc(b1-6)]GalNAc
Procedure, shortened: as §1

[26] = target: Gal3S6S(b1-4)GlcNAc6S
Procedure, shortened: as §1

[27] = target: Gal6S(b1-3)GlcNAc6S
Procedure, shortened: as §1

[28] = target: Gal6S(b1-4)GlcNAc6S
Procedure, shortened: as §1

[29] = target: GalNAc(a1-3)GalNAc(b1-3)Gal(a1-4)Gal(b1-4)Glc
Procedure, shortened: as §1

[30] = target: GalNAc(b1-4)GlcNAc(b1-2)Man
Procedure, shortened: as §1

[31] = target: GlcA3S(b1-3)Gal(b1-4)GlcNAc(b1-3)Gal(b1-4)Glc
Procedure, shortened: as §1

B1: PpFlo1 (Pichia pastoris) (protein)
chain: MGSSHHHHHHSSGLVPRGSHMQESGDGDISDSAYACDIDATRYDGFNATIYEFQPGDGRLTRDPVFMSTGYLNRTQLHSITGVTDPGFSIYTPGVPTTTLYGIPNVNWENLLLELKGYFRAEVSGDYGLSLRNIDDSAILFFGKETAFQCCNENSISNEASTDYSLFTIFRQEGDETTNLDSFTYTQYLEAGKYYPVRTFFVNIERHAVFNFTMTLPDGTELTDFHNYIYQFGALDEEQCQA
**Q.** What does the source list for B1?
**A.** glycan array binding signal (z-score) [1]: -0.068; glycan array binding signal (z-score) [2]: -0.627; glycan array binding signal (z-score) [3]: 9.01; glycan array binding signal (z-score) [4]: 0.805; glycan array binding signal (z-score) [5]: 0.218; glycan array binding signal (z-score) [6]: -0.279; glycan array binding signal (z-score) [7]: -0.228; glycan array binding signal (z-score) [8]: 1.04; glycan array binding signal (z-score) [9]: -0.244; glycan array binding signal (z-score) [10]: 3.23; glycan array binding signal (z-score) [11]: 2.04; glycan array binding signal (z-score) [12]: 7.08; glycan array binding signal (z-score) [13]: 3.09; glycan array binding signal (z-score) [14]: -0.25; glycan array binding signal (z-score) [15]: 0.345; glycan array binding signal (z-score) [16]: -0.55; glycan array binding signal (z-score) [17]: 3.27; glycan array binding signal (z-score) [18]: -0.388; glycan array binding signal (z-score) [19]: 0.298; glycan array binding signal (z-score) [20]: -0.323; glycan array binding signal (z-score) [21]: 0.235; glycan array binding signal (z-score) [22]: -0.214; glycan array binding signal (z-score) [23]: 1.6; glycan array binding signal (z-score) [24]: -0.266; glycan array binding signal (z-score) [25]: 0.345; glycan array binding signal (z-score) [26]: 1.38; glycan array binding signal (z-score) [27]: 2.66; glycan array binding signal (z-score) [28]: 1.66; glycan array binding signal (z-score) [29]: -0.647; glycan array binding signal (z-score) [30]: -0.267; glycan array binding signal (z-score) [31]: -0.4
